In the library only some 6.9% were active in any assay of this set; here they are far more common.
MCF10A rereplic = A quantitative high throughput screen for small molecules that induce DNA re-replication in MCF 10a normal breast cells; MCF 10A DNA re-replication, Hoechst nuclear intensity, 48 h; Potency, µM (titrated, usually from 46.1 µM), hits mostly activators; hit rate 2.9% among 350,000; further: nearly all actives have a fitted effect of over 50% in size
Vif-APOBEC3G blk = qHTS for Inhibitors of Vif-A3G Interactions: qHTS; HeLa A3G-eYFP + Vif (tagged APOBEC3G with the HIV-1 protein that degrades it), YFP fluorescence, overnight; Potency, µM (top dose mostly 46.1 µM), hits mostly inhibitors; hit rate 0.076% among 410,000; further: nearly all actives have a fitted effect of over 60% in size
Target sequence (Q9HC16 whole entry, looked up): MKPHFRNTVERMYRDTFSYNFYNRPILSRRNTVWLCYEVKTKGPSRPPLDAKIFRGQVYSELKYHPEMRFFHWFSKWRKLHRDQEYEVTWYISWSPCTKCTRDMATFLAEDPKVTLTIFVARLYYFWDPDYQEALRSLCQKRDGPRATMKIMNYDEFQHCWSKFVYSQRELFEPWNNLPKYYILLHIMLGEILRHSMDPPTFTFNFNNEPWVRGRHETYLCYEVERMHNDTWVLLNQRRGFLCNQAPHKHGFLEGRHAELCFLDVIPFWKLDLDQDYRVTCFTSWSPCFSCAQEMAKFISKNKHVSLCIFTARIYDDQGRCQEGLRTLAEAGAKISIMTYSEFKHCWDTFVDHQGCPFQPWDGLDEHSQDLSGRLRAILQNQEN
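Read-out is eYFP fluorescence (Ex 488/Em 500-530) from Vif-expressing HeLa A3G-eYFP cells; more signal means A3G escaped Vif-mediated degradation. Cells plated overnight, compound pinned in, incubated overnight at 37 deg C.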
Vif-APOBEC3F blk = qHTS for Inhibitors of Vif-A3F Interactions: qHTS; HeLa A3F-eYFP + Vif (tagged APOBEC3F with the HIV-1 protein that degrades it), YFP fluorescence increase; Potency, µM (series often up to 46.1 µM); hit rate 0.2% among 390,000; AID 602313, 2012; further: nearly all actives have a fitted effect of over 65% in size
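Fluorescence increase (Ex 488/Em 500-530) after overnight compound treatment at 37 deg C flags inhibition of Vif-driven A3F-eYFP loss in stable HeLa A3F-eYFP/Vif cells seeded overnight beforehand.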
IL1B secr inh = qHTS for Inhibitors of Inflammasome Signaling: IL-1-beta AlphaLISA Primary Screen; THP-1 LPS/ATP IL-1B secretion, AlphaLISA, 16 h; stronger effect = lower value; activity change, % at 57.5 µM; hit rate 4.7% among 360,000; AID 743279, 2014; in the data active means activity change below about -50%; inconclusive means mostly about -30% to -49%
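THP-1 cells pretreated 1 hr with compounds (up to 57.5 uM final), then stimulated with LPS (250 ng/mL final) plus ATP (1.25 mM final); secreted IL-1B measured by AlphaLISA after 16 hr, decreased signal indicating inhibition.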
Giardia killer = Small Molecules that selectively kill Giardia lamblia: qHTS. Giardia lamblia trophozoite viability. activity change, % at 7.66 µM, hits read low. hit rate 0.15% among 340,000. AID 540267, 2011; in the data active means activity change below about -80%; inconclusive means between about -30% and that limit;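 further: parasites exposed to compound for two days anaerobically before the ATP read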
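ATP-content bioluminescence gauges trophozoite survival. Cells (100/well) receive compound and incubate anaerobically for 48 hrs at 37 deg C; detection reagent follows for 15-30 min at room temperature.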
SW480 rerep = A quantitative high throughput screen for small molecules that induce DNA re-replication in SW480 colon adenocarcinoma cells; hit rate 1.8% among 340,000; Potency, µM (doses to about 46.1 µM), most hits filed as activators; SW480 DNA re-replication, Hoechst DNA content imaging, 48 h; further: nearly all actives have a fitted effect of over 55% in size
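Image-based read-out: total Hoechst fluorescence of nuclei (405 nm excitation, 500-530 nm emission), with hits raising the fraction of high-intensity nuclei. SW480 colon cells incubated 48 hr with compounds at 37 C.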
Large screens that a line does not name were inactive. Unless noted, the call rests on the fitted dose curve; in most records, active means well fitted curve in the direction sought with a large enough effect; inconclusive means small, poorly fitted or top-dose-only effect, or another doubt; inactive means no such curve, though single readings can be large; an effect the other way counts as inactive or inconclusive.

Nc1nc2ccccc2n1/N=C/c1ccc2c(c1)OCO2	SW480 rerep 20.6µM
CCN(CC)CCCNc1ccc(-c2nnc(-c3ccc(OCC(C)C)cc3)o2)cn1	MCF10A rereplic inconclusive, IL1B secr inh -51, SW480 rerep 21µM
O=C(NCCc1nc2ccccc2n1CCOc1ccccc1)C1CCCCC1	none (no result: MCF10A rereplic, Vif-APOBEC3F blk, IL1B secr inh, SW480 rerep)
Cc1ccc(Nc2c(-c3ccccn3)nc3cc(C)ccn23)cc1	MCF10A rereplic inconclusive, IL1B secr inh -100
CCOC(=O)C1(Cc2ccccc2C(F)(F)F)CCN(C2CCN(C(C)C)CC2)CC1	MCF10A rereplic 18µM
Cc1ccccc1-n1c(SCC(=O)Nc2ccc(Cl)cc2Cl)nc(O)cc1=O	none (no result: MCF10A rereplic, IL1B secr inh, Giardia killer, SW480 rerep)
COc1cc(CNc2ccc3[nH]c(=O)[nH]c3c2)ccc1OCc1cccc(C)c1	Vif-APOBEC3F blk inconclusive, IL1B secr inh -75.6
COCC1CCCN(C(=O)c2cc(COc3ccc(C(C)=O)cc3)on2)C1 (stereo not given)	none
CC(=O)c1cc(C(=O)Nc2cc(C)cc(C)c2)c2ccccn12	none (no result: MCF10A rereplic, IL1B secr inh, Giardia killer, SW480 rerep)
CSCCC(NS(=O)(=O)c1ccc(Cl)cc1)C(=O)OCC(=O)c1c(C)[nH]c2ccccc12 (stereo not given)	MCF10A rereplic 11.6µM, IL1B secr inh -85.8
CCOc1ccc(/C=C/c2nc(C#N)c(NCc3ccc(OC)cc3)o2)cc1	none (no result: MCF10A rereplic, IL1B secr inh, Giardia killer, SW480 rerep)
Cc1ccccc1-c1ncc(CN2CCC(CO)(CCCc3ccccc3)CC2)cn1	MCF10A rereplic inconclusive
O=C(O)c1ccccc1C(=O)N1CCN(Cc2ccc3c(c2)OCO3)CC1	none
CNC(=S)N/N=C/c1ccc(-c2ccc(C(=O)O)cc2)o1	MCF10A rereplic inconclusive, SW480 rerep inconclusive
O=c1[nH]c2ccccc2nc1-c1ccccc1	none
CCOC(=O)COc1ccccc1/C=C1\NC(=O)NC1=O	IL1B secr inh -91
O=C(Nc1cccc(NC(=O)c2cccs2)c1)c1ccc2c(c1)OCO2	IL1B secr inh -77
CC(C)c1nn2c(=O)cc(COC(=O)c3ccccc3NC(=O)c3cccc(Cl)c3)nc2s1	none (no result: MCF10A rereplic, IL1B secr inh, Giardia killer, SW480 rerep)
Cn1nc([N+](=O)[O-])nc1S(C)(=O)=O	MCF10A rereplic 5.8µM, IL1B secr inh -101, SW480 rerep 9.2µM
CCCc1ccc(Oc2c(-c3ccc(O)c(C)c3O)n[nH]c2C)cc1	MCF10A rereplic inconclusive
COc1cc(CNc2ccc3[nH]c(=O)[nH]c3c2)ccc1OCc1ccc(C)cc1	IL1B secr inh inconclusive
CC(=O)Nc1ccc(NC(=O)C2CC(=O)N(Cc3ccccc3)C2)cc1 (stereo not given)	none
Cn1c(C(=O)OCC(=O)NCc2ccco2)cc2sccc21	SW480 rerep inconclusive
Cc1ccccc1NC(=O)c1ccc([N+](=O)[O-])o1	MCF10A rereplic 15µM, IL1B secr inh inconclusive, Giardia killer inconclusive, SW480 rerep inconclusive
CC(=O)Nc1cccc(-c2ccnc3c2CC(C)(C(=O)Nc2ccc(C(C)C)cc2)O3)c1 (stereo not given)	IL1B secr inh -60 (no result: MCF10A rereplic, Vif-APOBEC3F blk, Giardia killer, SW480 rerep)
CC(C)C(NC(=O)c1ccc(C(C)(C)C)cc1)C(=O)Nc1cccc(S(N)(=O)=O)c1 (stereo not given)	IL1B secr inh -52
CCOC(=O)c1ccc(NC(=S)Nc2cccc(N)n2)cc1	IL1B secr inh inconclusive
CCOC(=O)c1c(NC(=O)CSc2cn(CCNC(=O)c3ccccc3OC)c3ccccc23)sc2c1CCC2	none (no result: MCF10A rereplic, IL1B secr inh, Giardia killer, SW480 rerep)
O=C(Nc1ccc([N+](=O)[O-])cc1Cl)c1cc(Br)ccc1O	Giardia killer inconclusive (no result: MCF10A rereplic, Vif-APOBEC3F blk, IL1B secr inh, SW480 rerep)
CCOC(=O)c1ccc(NC(=S)Nc2cccc(C)n2)cc1	MCF10A rereplic inconclusive, Vif-APOBEC3F blk 11µM
Cc1cc(C)cc(N2CN=c3s/c(=C\c4ccco4)c(=O)n3C2)c1	none
COc1ccccc1N=C1NC(=O)/C(=C/c2ccc(N(C)C)cc2)S1	MCF10A rereplic 9.2µM, Vif-APOBEC3G blk 4µM, Vif-APOBEC3F blk 8.9µM, SW480 rerep 4.1µM
Cn1nc(C(=O)Nc2cccc(Cl)c2)cc1C(=O)Nc1cccc(Cl)c1	IL1B secr inh -63, SW480 rerep inconclusive
COc1ccc(CCNC(=O)Cn2c(=O)c3cccn3c3ccc(F)cc32)c(OC)c1	none (no result: MCF10A rereplic, IL1B secr inh, Giardia killer, SW480 rerep)
CC(=O)Nc1ccc(N(CC(O)Cn2c3ccccc3c3ccccc32)S(=O)(=O)c2ccc(C)cc2)cc1 (stereo not given)	IL1B secr inh -55
CN(C)CCNc1ccc(CO)c2oc3ccc(O)cc3c(=O)c12	IL1B secr inh -98, SW480 rerep inconclusive
CCc1ccc(NC(=O)C2CCN(S(=O)(=O)c3cccs3)CC2)cc1	MCF10A rereplic inconclusive, IL1B secr inh -80, SW480 rerep inconclusive
CCOC(=O)c1c(C)[nH]c(C)c1S(=O)(=O)N1CCCC(C(=O)N2CCN(c3cccc(Cl)c3)CC2)C1 (stereo not given)	none (no result: MCF10A rereplic, IL1B secr inh, Giardia killer, SW480 rerep)
CCCCNc1cc(C)nc(NCc2ccccc2)n1	IL1B secr inh -98.2
CCOC(=O)C(Cc1ccccc1)NC(=O)CNC(=O)CNC(=O)OCc1ccccc1 (stereo not given)	MCF10A rereplic inconclusive, IL1B secr inh -88.1
CCCN1CCN(C(=S)Nc2ccc(S(N)(=O)=O)cc2)CC1	none
Cc1cc(Nc2cccc(F)c2)nc(NCc2ccccc2)n1	MCF10A rereplic inconclusive, Vif-APOBEC3G blk inconclusive, IL1B secr inh -101.9, SW480 rerep inconclusive
COc1ccc(OC)c(CNC(=O)c2ccc(NC(=O)c3nsc4ccccc34)cc2)c1	none (no result: MCF10A rereplic, IL1B secr inh, Giardia killer, SW480 rerep)
CC(C)c1ccc(NC(=O)C2(C)Cc3c(-c4cccc(C(N)=O)c4)ccnc3O2)cc1 (stereo not given)	IL1B secr inh -69 (no result: MCF10A rereplic, Vif-APOBEC3F blk, Giardia killer, SW480 rerep)
Cc1cccc(C)c1N(CC(O)Cn1c2ccccc2c2ccccc21)S(C)(=O)=O (stereo not given)	none
O=C(Nc1cccc(Cl)c1)C1C2CCC3C(CCC21)C3(Cl)Cl (stereo not given)	IL1B secr inh -72

Compound activity: PubChem BioAssay, National Center for Advancing Translational Sciences (NCATS)
